Experiments:
[1] = target: T1, Serine/threonine-protein kinase Chk1 (Homo sapiens) (UniProt O14757); details: at 1 µM
T1 sequence (whole entry): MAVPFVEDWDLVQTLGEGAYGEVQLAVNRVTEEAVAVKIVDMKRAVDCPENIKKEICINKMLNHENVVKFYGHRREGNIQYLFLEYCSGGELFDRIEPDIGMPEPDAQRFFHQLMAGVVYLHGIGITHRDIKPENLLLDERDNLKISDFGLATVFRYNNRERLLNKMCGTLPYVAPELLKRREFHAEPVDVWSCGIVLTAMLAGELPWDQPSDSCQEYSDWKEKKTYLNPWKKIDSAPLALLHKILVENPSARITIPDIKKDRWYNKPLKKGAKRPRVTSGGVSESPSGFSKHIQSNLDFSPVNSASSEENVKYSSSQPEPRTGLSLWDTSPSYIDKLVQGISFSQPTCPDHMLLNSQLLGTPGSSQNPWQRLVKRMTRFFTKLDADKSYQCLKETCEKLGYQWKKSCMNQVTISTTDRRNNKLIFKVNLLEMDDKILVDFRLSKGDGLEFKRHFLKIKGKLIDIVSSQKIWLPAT

[2] = target: T1, Serine/threonine-protein kinase Chk1 (Homo sapiens); details: at 10 µM
[3] = target: Serine/threonine-protein kinase Chk2 (Homo sapiens) (UniProt O96017); details: at 1 µM
[4] = target: Serine/threonine-protein kinase Chk2 (Homo sapiens) (UniProt O96017); details: at 10 µM
[5] = target: Casein kinase I isoform gamma-1 (Homo sapiens) (UniProt Q9HCP0); details: at 1 µM
[6] = target: Casein kinase I isoform gamma-1 (Homo sapiens) (UniProt Q9HCP0); details: at 10 µM
[7] = target: Casein kinase I isoform delta (Homo sapiens) (UniProt P48730); details: at 1 µM
[8] = target: Casein kinase I isoform delta (Homo sapiens) (UniProt P48730); details: at 10 µM
[9] = target: T2, Casein kinase II (Homo sapiens) (UniProt P67870+P68400+P19784); details: at 1 µM
[10] = target: T2, Casein kinase II (Homo sapiens); details: at 10 µM
[11] = target: Casein kinase II subunit alpha' (Homo sapiens) (UniProt P19784); details: at 1 µM
[12] = target: Casein kinase II subunit alpha' (Homo sapiens) (UniProt P19784); details: at 10 µM
[13] = target: Dual specificity protein kinase CLK2 (Homo sapiens) (UniProt P49760); details: at 1 µM
[14] = target: Dual specificity protein kinase CLK2 (Homo sapiens) (UniProt P49760); details: at 10 µM
[15] = target: Dual specificity protein kinase CLK3 (Homo sapiens) (UniProt P49761); details: at 1 µM
[16] = target: Dual specificity protein kinase CLK3 (Homo sapiens) (UniProt P49761); details: at 10 µM
[17] = target: Tyrosine-protein kinase CSK (Homo sapiens) (UniProt P41240); details: at 1 µM
[18] = target: Tyrosine-protein kinase CSK (Homo sapiens) (UniProt P41240); details: at 10 µM
[19] = target: T3, CDK9/cyclin T1 (Homo sapiens) (UniProt O60563+P50750); details: at 1 µM
[20] = target: T3, CDK9/cyclin T1 (Homo sapiens); details: at 10 µM

Sequence of Casein kinase II subunit alpha' (Homo sapiens) (P19784 whole entry, looked up): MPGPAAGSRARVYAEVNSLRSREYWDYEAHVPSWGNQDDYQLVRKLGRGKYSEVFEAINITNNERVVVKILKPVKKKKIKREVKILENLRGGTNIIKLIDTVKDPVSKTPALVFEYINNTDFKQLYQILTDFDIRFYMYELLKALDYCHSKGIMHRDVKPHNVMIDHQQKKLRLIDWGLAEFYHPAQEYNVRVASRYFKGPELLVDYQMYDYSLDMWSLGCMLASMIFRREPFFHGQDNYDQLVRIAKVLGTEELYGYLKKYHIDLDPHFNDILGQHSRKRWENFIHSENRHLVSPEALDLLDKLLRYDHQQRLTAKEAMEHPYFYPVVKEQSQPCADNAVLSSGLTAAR
T2 sequence (P19784 whole entry, looked up): as above
T2 sequence (P67870 whole entry, looked up): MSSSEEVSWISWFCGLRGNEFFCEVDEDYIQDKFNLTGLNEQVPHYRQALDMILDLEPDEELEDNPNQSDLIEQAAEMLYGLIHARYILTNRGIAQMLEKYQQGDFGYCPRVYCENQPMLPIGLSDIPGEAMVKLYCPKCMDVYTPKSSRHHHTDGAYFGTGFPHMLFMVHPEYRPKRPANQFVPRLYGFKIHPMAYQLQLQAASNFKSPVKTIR
T2 sequence (P68400 whole entry, looked up): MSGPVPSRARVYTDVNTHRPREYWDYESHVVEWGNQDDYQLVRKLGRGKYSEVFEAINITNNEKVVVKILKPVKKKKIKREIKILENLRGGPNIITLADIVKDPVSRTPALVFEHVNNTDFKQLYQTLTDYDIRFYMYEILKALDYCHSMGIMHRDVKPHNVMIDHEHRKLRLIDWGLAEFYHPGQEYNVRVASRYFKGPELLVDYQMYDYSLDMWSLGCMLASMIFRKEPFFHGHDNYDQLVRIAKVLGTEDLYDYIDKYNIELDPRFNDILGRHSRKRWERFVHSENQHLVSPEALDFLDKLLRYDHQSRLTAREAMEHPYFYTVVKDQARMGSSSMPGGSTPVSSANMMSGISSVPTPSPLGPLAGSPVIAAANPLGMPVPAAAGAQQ
Sequence of Dual specificity protein kinase CLK2 (Homo sapiens) (P49760 whole entry, looked up): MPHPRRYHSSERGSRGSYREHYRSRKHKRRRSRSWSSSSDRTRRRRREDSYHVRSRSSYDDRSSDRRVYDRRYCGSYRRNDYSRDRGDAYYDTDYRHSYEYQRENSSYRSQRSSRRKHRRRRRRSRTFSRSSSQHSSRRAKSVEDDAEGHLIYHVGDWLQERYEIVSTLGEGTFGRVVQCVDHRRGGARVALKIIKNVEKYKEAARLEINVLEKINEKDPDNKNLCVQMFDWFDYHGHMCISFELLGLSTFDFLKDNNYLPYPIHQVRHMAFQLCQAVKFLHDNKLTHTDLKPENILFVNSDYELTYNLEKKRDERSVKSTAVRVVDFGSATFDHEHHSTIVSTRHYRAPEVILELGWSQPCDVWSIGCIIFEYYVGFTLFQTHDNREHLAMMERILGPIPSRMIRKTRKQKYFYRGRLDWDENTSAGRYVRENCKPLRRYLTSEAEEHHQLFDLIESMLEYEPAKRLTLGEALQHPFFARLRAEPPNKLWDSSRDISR
Sequence of Casein kinase I isoform gamma-1 (Homo sapiens) (Q9HCP0 whole entry, looked up, canonical isoform): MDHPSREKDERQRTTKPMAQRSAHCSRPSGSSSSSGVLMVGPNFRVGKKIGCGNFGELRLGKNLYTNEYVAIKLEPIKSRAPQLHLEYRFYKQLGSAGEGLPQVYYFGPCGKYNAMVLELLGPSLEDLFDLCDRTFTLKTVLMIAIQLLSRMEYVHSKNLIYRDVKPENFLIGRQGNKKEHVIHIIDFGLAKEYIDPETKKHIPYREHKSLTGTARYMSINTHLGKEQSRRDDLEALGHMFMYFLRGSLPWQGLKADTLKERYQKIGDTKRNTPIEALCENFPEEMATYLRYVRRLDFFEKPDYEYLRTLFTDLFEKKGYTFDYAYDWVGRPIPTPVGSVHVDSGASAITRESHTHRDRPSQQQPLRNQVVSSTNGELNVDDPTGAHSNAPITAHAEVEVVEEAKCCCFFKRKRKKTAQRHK
Sequence of Tyrosine-protein kinase CSK (Homo sapiens) (P41240 2-450 limits assumed): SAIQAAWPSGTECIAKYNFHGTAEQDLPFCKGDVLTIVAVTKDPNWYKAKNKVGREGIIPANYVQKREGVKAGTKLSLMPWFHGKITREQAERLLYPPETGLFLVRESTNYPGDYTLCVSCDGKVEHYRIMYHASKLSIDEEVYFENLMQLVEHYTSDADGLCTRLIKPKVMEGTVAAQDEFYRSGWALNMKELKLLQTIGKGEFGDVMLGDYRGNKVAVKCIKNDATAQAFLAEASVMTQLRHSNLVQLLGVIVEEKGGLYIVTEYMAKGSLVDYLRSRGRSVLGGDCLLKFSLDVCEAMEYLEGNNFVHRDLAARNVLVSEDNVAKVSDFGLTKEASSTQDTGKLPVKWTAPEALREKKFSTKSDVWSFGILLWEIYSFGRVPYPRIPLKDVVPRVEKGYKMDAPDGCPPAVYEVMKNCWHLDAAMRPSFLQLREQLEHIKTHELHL
Sequence of Casein kinase I isoform delta (Homo sapiens) (P48730 whole entry, looked up, canonical isoform): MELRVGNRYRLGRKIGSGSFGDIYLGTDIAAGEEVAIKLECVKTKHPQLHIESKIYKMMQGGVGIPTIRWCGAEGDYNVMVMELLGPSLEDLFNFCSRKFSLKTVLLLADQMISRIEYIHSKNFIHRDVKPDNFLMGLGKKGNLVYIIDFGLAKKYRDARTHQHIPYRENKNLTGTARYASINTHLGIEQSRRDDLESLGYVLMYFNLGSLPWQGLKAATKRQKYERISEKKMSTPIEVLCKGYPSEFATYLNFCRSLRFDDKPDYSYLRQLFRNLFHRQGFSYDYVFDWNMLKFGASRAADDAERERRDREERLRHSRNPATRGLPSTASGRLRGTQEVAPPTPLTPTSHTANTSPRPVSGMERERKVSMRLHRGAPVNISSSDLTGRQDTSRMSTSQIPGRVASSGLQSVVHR
Sequence of Dual specificity protein kinase CLK3 (Homo sapiens) (P49761 whole entry, looked up): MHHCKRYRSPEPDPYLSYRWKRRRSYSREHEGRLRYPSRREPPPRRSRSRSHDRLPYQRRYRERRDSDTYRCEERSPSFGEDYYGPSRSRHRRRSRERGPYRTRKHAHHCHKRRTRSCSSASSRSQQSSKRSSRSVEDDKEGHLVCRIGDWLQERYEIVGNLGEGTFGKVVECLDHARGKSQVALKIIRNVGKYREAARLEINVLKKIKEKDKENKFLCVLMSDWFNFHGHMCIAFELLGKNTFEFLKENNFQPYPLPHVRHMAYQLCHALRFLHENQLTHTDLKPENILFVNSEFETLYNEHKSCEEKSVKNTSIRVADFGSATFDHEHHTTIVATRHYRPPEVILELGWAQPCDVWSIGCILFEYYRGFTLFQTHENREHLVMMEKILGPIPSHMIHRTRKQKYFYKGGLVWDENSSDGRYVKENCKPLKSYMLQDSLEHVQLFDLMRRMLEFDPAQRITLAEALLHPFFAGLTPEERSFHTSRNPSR
Sequence of Serine/threonine-protein kinase Chk2 (Homo sapiens) (O96017 whole entry, canonical isoform): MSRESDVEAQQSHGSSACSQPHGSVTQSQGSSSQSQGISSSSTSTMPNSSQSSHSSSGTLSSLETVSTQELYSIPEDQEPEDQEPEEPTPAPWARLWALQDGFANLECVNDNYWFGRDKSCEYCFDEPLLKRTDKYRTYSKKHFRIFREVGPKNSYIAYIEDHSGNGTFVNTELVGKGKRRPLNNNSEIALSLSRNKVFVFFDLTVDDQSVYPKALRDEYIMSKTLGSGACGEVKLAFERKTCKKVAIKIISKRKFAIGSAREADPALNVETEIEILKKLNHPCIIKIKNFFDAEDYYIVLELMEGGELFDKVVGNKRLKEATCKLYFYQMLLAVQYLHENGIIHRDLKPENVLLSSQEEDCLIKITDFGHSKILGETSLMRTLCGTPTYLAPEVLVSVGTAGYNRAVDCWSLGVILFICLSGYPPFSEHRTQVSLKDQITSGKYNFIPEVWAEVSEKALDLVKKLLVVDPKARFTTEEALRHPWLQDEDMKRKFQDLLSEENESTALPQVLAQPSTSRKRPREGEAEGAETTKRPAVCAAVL

## CC(C)(C)c1cc(C=C(C#N)C#N)cc(Br)c1O
[1]
  residual activity: 105%
[2]
  residual activity: 105%
[3]
  residual activity: 96%
[4]
  residual activity: 99%
[5]
  residual activity: 104%
[6]
  residual activity: 97%
[7]
  residual activity: 99%
[8]
  residual activity: 48%
[9]
  residual activity: 113%
[10]
  residual activity: 114%
[11]
  residual activity: 121%
[12]
  residual activity: 113%
[13]
  residual activity: 99%
[14]
  residual activity: 103%
[15]
  residual activity: 100%
[16]
  residual activity: 108%
[17]
  residual activity: 103%
[18]
  residual activity: 105%

## COc1cc2ncnc(Nc3ccc(OCc4ccccc4)cc3)c2cc1OC
[19]
  residual activity: 100%
[20]
  residual activity: 87%
[1]
  residual activity: 101%
[2]
  residual activity: 87%
[3]
  residual activity: 8%
[4]
  residual activity: 3%
[5]
  residual activity: 95%
[6]
  residual activity: 95%
[7]
  residual activity: 77%
[8]
  residual activity: 79%
[9]
  residual activity: 92%
[10]
  residual activity: 116%
[11]
  residual activity: 121%
[12]
  residual activity: 99%
[13]
  residual activity: 117%
[14]
  residual activity: 93%
[15]
  residual activity: 82%
[16]
  residual activity: 87%
[17]
  residual activity: 84%
[18]
  residual activity: 62%

## CCc1nc(-c2ccc(OC)cc2)[nH]c1-c1ccncc1
[7]
  residual activity: 74%
[8]
  residual activity: 37%
[11]
  residual activity: 121%
[12]
  residual activity: 100%
[13]
  residual activity: 101%
[14]
  residual activity: 74%
[17]
  residual activity: 123%
[18]
  residual activity: 102%

## COc1cc2nccc(Oc3ccc(NC(=O)Nc4cc(C)on4)c(Cl)c3)c2cc1OC
[19]
  residual activity: 76%

## C[S+]([O-])c1ccc(-c2nc(-c3ccc(F)cc3)c(-c3ccncc3)[nH]2)cc1 (configuration not stated)
[19]
  residual activity: 98%
[20]
  residual activity: 108%
[1]
  residual activity: 104%
[2]
  residual activity: 97%
[3]
  residual activity: 90%
[4]
  residual activity: 90%
[5]
  residual activity: 119%
[6]
  residual activity: 61%
[9]
  residual activity: 100%
[10]
  residual activity: 104%
[11]
  residual activity: 122%
[12]
  residual activity: 105%
[13]
  residual activity: 114%
[14]
  residual activity: 94%
[15]
  residual activity: 98%
[16]
  residual activity: 98%
[17]
  residual activity: 103%
[18]
  residual activity: 98%

## O=[N+]([O-])/C=C/c1ccc2c(c1)OCO2
[19]
  residual activity: 112%
[20]
  residual activity: 100%
[1]
  residual activity: 85%
[2]
  residual activity: 101%
[3]
  residual activity: 85%
[4]
  residual activity: 85%
[5]
  residual activity: 83%
[7]
  residual activity: 98%
[8]
  residual activity: 113%
[9]
  residual activity: 105%
[10]
  residual activity: 126%
[11]
  residual activity: 134%
[12]
  residual activity: 102%
[13]
  residual activity: 121%
[14]
  residual activity: 101%
[15]
  residual activity: 91%
[17]
  residual activity: 112%
[18]
  residual activity: 100%

## COc1ccc2c(c[n+](C)c3c4cc5c(cc4ccc23)OCO5)c1OC
[1]
  residual activity: 86%
[2]
  residual activity: 99%
[3]
  residual activity: 73%
[4]
  residual activity: 90%
[5]
  residual activity: 80%
[6]
  residual activity: 71%
[9]
  residual activity: 92%
[10]
  residual activity: 110%
[11]
  residual activity: 126%
[13]
  residual activity: 120%
[14]
  residual activity: 93%
[15]
  residual activity: 74%
[16]
  residual activity: 80%
[18]
  residual activity: 95%

## CC(C)[C@H](CO)Nc1nc(Nc2cccc(Cl)c2)c2ncn(C(C)C)c2n1
[19]
  residual activity: 23%
[20]
  residual activity: 5%
[1]
  residual activity: 99%
[2]
  residual activity: 86%
[3]
  residual activity: 96%
[4]
  residual activity: 38%
[5]
  residual activity: 10%
[6]
  residual activity: 1%
[7]
  residual activity: 74%
[8]
  residual activity: 23%
[9]
  residual activity: 99%
[10]
  residual activity: 96%
[13]
  residual activity: 8%
[14]
  residual activity: 1%
[15]
  residual activity: 55%
[16]
  residual activity: 11%
[18]
  residual activity: 65%

## CN[C@@H]1C[C@H]2O[C@@](C)([C@@H]1OC)n1c3ccccc3c3c4c(c5c6ccccc6n2c5c31)C(=O)NC4
[7]
  residual activity: 77%
[8]
  residual activity: 46%
[9]
  residual activity: 81%
[10]
  residual activity: 85%
[11]
  residual activity: 83%
[12]
  residual activity: 85%

## O=C1c2ccccc2-c2nc3nnnn3nc21
[11]
  residual activity: 129%
[12]
  residual activity: 77%
[13]
  residual activity: 115%
[14]
  residual activity: 107%
[15]
  residual activity: 83%
[16]
  residual activity: 119%
[17]
  residual activity: 123%
[18]
  residual activity: 115%

## O=c1[nH]c2ccccc2n1C1CCN(Cc2ccc(-c3nc4cc5[nH]cnc5cc4nc3-c3ccccc3)cc2)CC1
[19]
  residual activity: 104%
[20]
  residual activity: 105%
[1]
  residual activity: 102%
[2]
  residual activity: 88%
[3]
  residual activity: 95%
[4]
  residual activity: 87%
[5]
  residual activity: 90%
[6]
  residual activity: 62%
[7]
  residual activity: 84%
[8]
  residual activity: 53%
[9]
  residual activity: 89%
[10]
  residual activity: 101%
[11]
  residual activity: 113%
[12]
  residual activity: 95%
[13]
  residual activity: 98%
[14]
  residual activity: 76%
[16]
  residual activity: 76%
[17]
  residual activity: 112%
[18]
  residual activity: 89%

— ChEMBL document CHEMBL2218924, “A broad activity screen in support of a chemogenomic map for kinase signalling research and drug discovery” (Biochem J, 2013)
